Molecules are shown by their SMILES. This is part of a sample that, as a whole, favours compounds with a hit. Of some 83,000 tested, about 20% had one in any assay.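 For each line, cells grew in 96-well plates with the test compound present at a single concentration for 48 hours.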 Active and inactive are the calls of the source. The calls were made as follows: active = growth percent below 10; inactive = the rest.

The subject of this test is NCI-H226 lung. Briefly: NCI-60 one-dose screen, 48 h (100 = growth as untreated, 0 = no growth, -100 = all killed). Conditions: 10 µM unless noted.
`C[C@@H]1OCC2(CCN(c3cnc(C(=O)Nc4cc(F)cc5cccnc45)cn3)CC2)[C@@H]1N`: the growth is 78.6% (inactive).
The same measure for `Cn1c(SCC(=O)c2ccc(F)cc2)nc2ccccc2c1=O`: 93% (inactive); for `O=C(CCCCCC/C=C\c1csc(Br)n1)NO`: 96.8% (inactive); for `COc1ccc(-c2cc(-c3ccc(N4CCOCC4)cc3)n3c(n2)nc2ccccc23)cc1OC`: 85.7% (inactive).
Regarding `CN(C)c1cccc2c(S(=O)(=O)Nc3cccc(-c4csc(NC(=O)CCCCCN5CCN(CCO)CC5)n4)c3)cccc12`, the growth is 91.2% (inactive).
As for `O=c1nc(Nc2ccc([N+](=O)[O-])cc2O)sc2ccccc12`, the growth is 57.2% (inactive).
The same measure for `CCc1cc(OC(=O)N2CCC(N3CCCCC3)CC2)ccc1Nc1cc(-c2ccc(-n3cccn3)cc2)[nH]n1`: 77.9% (inactive); for `COc1ccc(-c2c(C(N)=O)c(N)n(Cc3nc4ccccc4[nH]3)c(=O)c2C#N)c(OC)c1`: 94.5% (inactive); for `CCOC(=O)Nc1ccc2c(ccn2C(=O)c2cccc(F)c2)c1`: 53.5% (inactive).
With `CN(C)CCCOc1ccc(C(=C(c2ccccc2)C2CCCC2)c2ccc(OCCCN(C)C)cc2)cc1`, the growth is -67.5% (active).
The same measure for `CN1CCC[C@]2(C)[C@H]3CC[C@@H]4[C@@H]5[C@H]6OC[C@@]5(CCC6(C)C)CC[C@@]4(C)[C@]3(C)CC[C@H]2C1(C)C`: 93.2% (inactive).
As to `CNC(=O)c1cc(-c2ccc(NC(=S)Nc3cccc(C(F)(F)F)c3)cc2)nc2cccnc12`, the growth was 95.8% (inactive).
In the case of `CC1(C)C=Cc2cc(/C(N)=N/C(N)=N/c3nc4ccccc4s3)ccc2O1`, the growth is 5.64% (active).
With `C#Cc1cc(C(=O)Nc2ccc(CNCCN3CCOCC3)c(C(F)(F)F)c2)ccc1C`, the growth was 95.4% (inactive).
For `CC(C)(O)c1cncc(-c2ccc3ncc(C#N)c(N4CCc5cc(F)c(Cl)cc54)c3c2)c1`, the growth was -6.33% (active).
For the molecule `CN1CCN(Cc2ccc(/C=N/Nc3ccnc4cc(Cl)ccc34)cc2)CC1`, the growth is 88.4% (inactive).
`Cc1ccc(C(=O)CSc2nnc(-c3ccc(-c4ccc(Cl)cc4)nc3C)o2)cc1`: the growth is 88.6% (inactive).
The same measure for `Cc1ccccc1N1CCN(C2=C(Cl)C(=O)c3ncccc3C2=O)CC1`: 94.2% (inactive); for `O=C1Nc2ccccc2/C1=C/c1ccc(OCC(=O)c2ccccc2)cc1`: 89% (inactive); for `CC1=C(C)C(=O)C(Nc2ccc3c(c2)OCCO3)=C(Br)C1=O`: 85.6% (inactive).
For `CCN(CC)c1ccc(/C=N/NC(=O)c2ccc(S(N)(=O)=O)cc2)c(O)c1`, the growth was 43.1% (inactive).
With `Cc1ccc(S(=O)(=O)NCCCNc2nc(Nc3ccc(N4CCN(C)CC4)cc3)nc3ccsc23)cc1`, the growth is 117% (inactive).
For `CN1CCN(Cc2ccc(NC(=O)c3cncc(C#Cc4cnc5ccc(NCCO)nn45)c3)cc2C(F)(F)F)CC1`, the growth was -14% (active).
For the molecule `COC(=O)c1cccc(NC2=C(Cl)C(=O)c3nc(C)ccc3C2=O)c1`, the growth was 87% (inactive).
The same measure for `O=C1Nc2cc(Cl)ccc2/C1=C\c1ccc(OCc2ccccc2)cc1`: 92.9% (inactive); for `Cc1ccc(-c2csc(N/N=C/c3cccs3)n2)cc1`: 70.1% (inactive).
For `O=[N+]([O-])c1ccc(NC(=S)NNC(=S)Nc2ccc(Br)cc2)cc1`, the growth is 97.3% (inactive).

The values are drawn from PubChem BioAssay (NCI).
